Experimental findings from PubChem BioAssay (NCI) are described below.

The panel holds about 83,000 compounds, 20% with a hit somewhere; the sample as a whole holds those more often.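 A percent growth of 40 corresponds to 60% growth inhibition; 0 means no net growth; -100 means all cells died. Active threshold: below 10.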 Calls of active or inactive are those of the source.

The subject of one test is HCT-116 colon. The test is described as follows: NCI-60 one-dose screen, 48 h (100 = growth as untreated, 0 = no growth, -100 = all killed). The following applies: 10 µM unless noted.
In the case of `C=C1C(=O)O[C@H]2[C@H]1CC/C(COC(=O)NCCc1ccc(Br)cc1)=C\CC[C@@]1(C)O[C@@H]21`, the growth was -72.1% (active). Consider `COc1ccc(C(=O)/C=C/c2ccc(/C=C/c3cc(OC)c(OC)c(OC)c3)cc2)cc1`, for which the growth is 17.5% (inactive).

As for `COc1ccc(C2CC(=O)Nc3c2c(C)nn3-c2nc3ccccc3[nH]2)cc1OC` (stereo not drawn), the growth was 17.4% (inactive). `O=C(O)c1ccc(-n2cc(CNc3ccc(C(F)(F)F)cc3)c(-c3ccccc3)n2)cc1`: the growth is 101% (inactive).

For the compound `C=C1C(=O)O[C@H]2[C@H]1CC/C(COC(=O)NCCc1cccc(OC)c1)=C\CC[C@@]1(C)O[C@@H]21`, the growth was -63.9% (active). Consider `Nc1ccc(S(=O)(=O)c2ccc(Cl)cc2)cc1`, for which the growth is 97.2% (inactive).

On to `C/C(=C\c1csc(C)n1)[C@@H]1C[C@@H]2O[C@]2(C)CCC[C@H](C)[C@H](O)[C@@H](C)C(=O)C(C)(C)[C@@H](O)CC(=O)N1`, for which the growth is -79.1% (active).

As to `CCNC(=O)C1CCCN1C(=O)C(CCCN=C(N)N)NC(=O)C(CC(C)C)NC(=O)C(CC(C)C)NC(=O)C(Cc1ccc(O)cc1)NC(=O)C(CO)NC(=O)C(Cc1c[nH]c2ccccc12)NC(=O)C(Cc1cnc[nH]1)NC(=O)C1CCC(=O)N1` (stereo not drawn), the growth is 95.2% (inactive).

Turning to `O=C(O)C(=Cc1c2ccccc2cc2ccccc12)C(=O)O`, the growth was 97.7% (inactive). Take `CCCCCCCCCCn1cc[n+](C)c1`: the growth is 17.6% (inactive).

Regarding `Cc1oc2ncnc(Nc3ccccc3)c2c1C(=O)NCCO`, the growth was 99.3% (inactive). On to `O=C(Nc1ccc(I)cc1)c1cc([N+](=O)[O-])ccc1O`, for which the growth is 19.3% (inactive). For `C[C@]12CC[C@@H]3c4cc(O)c(O)cc4CC[C@H]3[C@@H]1CC[C@@H]2O`, the growth is 37.9% (inactive). The same measure, in the same setting: as for `O=C1C2=C(C(=O)c3c(O)ccc(O)c31)N(c1cccnc1)Cc1ccccc1O2`, the figure is -71% (active); as for `COc1ccc(-c2nc3sccn3c2-c2ccnc(NCCCNS(=O)(=O)c3ccc(C)cc3)n2)cc1`, 25% (inactive); as for `NC(=O)c1cccc(N2Cc3ccccc3OC3=C2C(=O)c2c(O)ccc(O)c2C3=O)c1`, -69.1% (active).

In the case of `Nc1cccc2c1CN(C1CCC(=O)NC1=O)C2=O` (stereo not drawn), the growth was 114% (inactive). Take `COc1ccc2c(c1)C(=O)/C(=C/c1ccc(O)cc1)O2`: the growth is 8.95% (active). As for `COc1cccc(-c2nc3sccn3c2-c2ccnc(NCCCNS(=O)(=O)c3ccc(F)cc3)n2)c1`, the growth is 19.9% (inactive). Same read-out and setting: the result for `O=C1NCC(c2cc3ccccc3[nH]c2=O)Nc2ccccc21` (stereo not drawn) reads 92.6% (inactive); that for `COC1=CC(c2ccc[nH]2)=N/C1=C\c1[nH]c(C)c(C(=O)CCCCC(=O)NCc2ccccc2)c1C`, -83.1% (active). For the compound `COc1ncc(-c2ccc3ncnc(Nc4cccc(Cl)c4)c3c2)cc1NS(=O)(=O)C1CC1`, the growth was 49.2% (inactive). Consider `C=C1C(=O)O[C@H]2[C@H]1CC/C(Cn1cc(-c3ccsc3)nn1)=C\CC[C@@]1(C)O[C@@H]21`, for which the growth was -96.4% (active).

`C=C1C(=O)O[C@H]2[C@H]1CC/C(COC(=O)NCCc1ccc(OC)cc1)=C\CC[C@@]1(C)O[C@@H]21`: the growth was -58.4% (active). For `CCN(C(=O)c1cc2ccccc2[nH]1)[C@H]1CCC[C@@H](NCc2ccc(OC)cc2)C1`, the growth is 92.1% (inactive). Still for that read-out and setting: the result for `COc1ccc(C2NC3=C(CCCC3)C(C#N)(C#N)C2(C#N)C#N)cc1` (stereo not drawn) reads 78.7% (inactive); that for `CCCCCc1c(C)[nH]c(/C=c2\[nH]/c(=C3/C=c4ccccc4=N3)cc2OC)c1C`, -97.2% (active); that for `Nc1c(C(=O)Nc2cccc(Cl)c2Cl)sc2nc3c(cc12)C(=O)CCC3`, 93% (inactive). Turning to `O=C1CCC/C=C\C[C@H]2C=CC(=O)/C2=C/C[C@H](C/C=C\CC(F)(F)F)O1`, the growth is -51.4% (active). Still for that read-out and setting: the result for `COc1ccc(/C=C/C(=O)/C=C/c2cc3ccc(Cl)cc3[nH]c2=O)cc1` reads -50.8% (active). In the case of `N#Cc1c(NC(=O)c2ccc([N+](=O)[O-])o2)[n+]([O-])c2cc(F)c(F)cc2[n+]1[O-]`, the growth is 104% (inactive).

For `CC(CCc1ccccc1)NC(=O)c1n[nH]c(=O)c2ccccc12` (stereo not drawn), the growth is 97% (inactive). Take `COc1ccc(/C=C/c2cc(N3CCOCC3)c3cc(F)c(F)cc3n2)cc1OC`: the growth is 24.5% (inactive). On to `CC(C)C[C@H](NC(=O)Cn1ccc(NCc2ccccc2)cc1=O)B(O)O`, for which the growth is -47.7% (active).

Take `CCNc1nc(N2CC(=O)Nc3cc(OC)ccc32)c2ccccc2n1`: the growth was -14.1% (active). Consider `COc1ccc(/C=C/c2nc(N3CCOCC3)c3nc(Cl)c(Cl)cc3n2)cc1OC`, for which the growth is 89.3% (inactive).

Turning to `O=S=Nc1ccc([N+](=O)[O-])cc1`, the growth is 94% (inactive).

A further test concerns HCC-2998 colon. Described as above. As to conditions: 10 µM unless noted.
`C=C1C(=O)O[C@H]2[C@H]1CC/C(COC(=O)NCCc1ccc(Br)cc1)=C\CC[C@@]1(C)O[C@@H]21`: the growth was 71.1% (inactive).

Regarding `COc1ccc(C(=O)/C=C/c2ccc(/C=C/c3cc(OC)c(OC)c(OC)c3)cc2)cc1`, the growth is 94.1% (inactive). On to `COc1ccc(C2CC(=O)Nc3c2c(C)nn3-c2nc3ccccc3[nH]2)cc1OC` (stereo not drawn), for which the growth was 96.5% (inactive).

For `O=C(O)c1ccc(-n2cc(CNc3ccc(C(F)(F)F)cc3)c(-c3ccccc3)n2)cc1`, the growth was 108% (inactive). Take `C=C1C(=O)O[C@H]2[C@H]1CC/C(COC(=O)NCCc1cccc(OC)c1)=C\CC[C@@]1(C)O[C@@H]21`: the growth was 83.5% (inactive).

For the compound `Nc1ccc(S(=O)(=O)c2ccc(Cl)cc2)cc1`, the growth is 102% (inactive). For `CCNC(=O)C1CCCN1C(=O)C(CCCN=C(N)N)NC(=O)C(CC(C)C)NC(=O)C(CC(C)C)NC(=O)C(Cc1ccc(O)cc1)NC(=O)C(CO)NC(=O)C(Cc1c[nH]c2ccccc12)NC(=O)C(Cc1cnc[nH]1)NC(=O)C1CCC(=O)N1` (stereo not drawn), the growth is 94.4% (inactive).

In the case of `O=C(O)C(=Cc1c2ccccc2cc2ccccc12)C(=O)O`, the growth is 100% (inactive). In the case of `CCCCCCCCCCn1cc[n+](C)c1`, the growth was 31.1% (inactive). On the same count and under the same terms, the result for `Cc1oc2ncnc(Nc3ccccc3)c2c1C(=O)NCCO` reads 103% (inactive); that for `O=C(Nc1ccc(I)cc1)c1cc([N+](=O)[O-])ccc1O`, 16.1% (inactive). The same measure, in the same setting: the result for `C[C@]12CC[C@@H]3c4cc(O)c(O)cc4CC[C@H]3[C@@H]1CC[C@@H]2O` reads 91.4% (inactive); that for `O=C1C2=C(C(=O)c3c(O)ccc(O)c31)N(c1cccnc1)Cc1ccccc1O2`, -31.2% (active).

Regarding `CCCCCCc1nc2c(c(C)nn2-c2ccccc2)c2c1CCCCC2`, the growth is 106% (inactive). In the case of `COc1ccc(-c2nc3sccn3c2-c2ccnc(NCCCNS(=O)(=O)c3ccc(C)cc3)n2)cc1`, the growth was 25.9% (inactive).

In the case of `NC(=O)c1cccc(N2Cc3ccccc3OC3=C2C(=O)c2c(O)ccc(O)c2C3=O)c1`, the growth was -21.1% (active). On the same count and under the same terms, as for `COc1ccc2c(c1)C(=O)/C(=C/c1ccc(O)cc1)O2`, the figure is 114% (inactive); as for `COc1cccc(-c2nc3sccn3c2-c2ccnc(NCCCNS(=O)(=O)c3ccc(F)cc3)n2)c1`, 82.4% (inactive); as for `O=C1NCC(c2cc3ccccc3[nH]c2=O)Nc2ccccc21` (stereo not drawn), 104% (inactive). In the case of `COC1=CC(c2ccc[nH]2)=N/C1=C\c1[nH]c(C)c(C(=O)CCCCC(=O)NCc2ccccc2)c1C`, the growth is 57.8% (inactive). As for `COc1ncc(-c2ccc3ncnc(Nc4cccc(Cl)c4)c3c2)cc1NS(=O)(=O)C1CC1`, the growth was 59.9% (inactive). Consider `C=C1C(=O)O[C@H]2[C@H]1CC/C(Cn1cc(-c3ccsc3)nn1)=C\CC[C@@]1(C)O[C@@H]21`, for which the growth is -46.7% (active).

Take `C=C1C(=O)O[C@H]2[C@H]1CC/C(COC(=O)NCCc1ccc(OC)cc1)=C\CC[C@@]1(C)O[C@@H]21`: the growth is 71.1% (inactive). Turning to `CCN(C(=O)c1cc2ccccc2[nH]1)[C@H]1CCC[C@@H](NCc2ccc(OC)cc2)C1`, the growth was 78.3% (inactive). Regarding `COc1ccc(C2NC3=C(CCCC3)C(C#N)(C#N)C2(C#N)C#N)cc1` (stereo not drawn), the growth is 102% (inactive). As to `CCCCCc1c(C)[nH]c(/C=c2\[nH]/c(=C3/C=c4ccccc4=N3)cc2OC)c1C`, the growth was -11.4% (active). Regarding `Nc1c(C(=O)Nc2cccc(Cl)c2Cl)sc2nc3c(cc12)C(=O)CCC3`, the growth is 77.8% (inactive). Regarding `O=C1CCC/C=C\C[C@H]2C=CC(=O)/C2=C/C[C@H](C/C=C\CC(F)(F)F)O1`, the growth was -83.7% (active).

For the compound `COc1ccc(/C=C/C(=O)/C=C/c2cc3ccc(Cl)cc3[nH]c2=O)cc1`, the growth is 93.1% (inactive). As to `N#Cc1c(NC(=O)c2ccc([N+](=O)[O-])o2)[n+]([O-])c2cc(F)c(F)cc2[n+]1[O-]`, the growth was 106% (inactive).

As for `CC(CCc1ccccc1)NC(=O)c1n[nH]c(=O)c2ccccc12` (stereo not drawn), the growth is 156% (inactive).

In the case of `COc1ccc(/C=C/c2cc(N3CCOCC3)c3cc(F)c(F)cc3n2)cc1OC`, the growth is 29% (inactive). As for `CC(C)C[C@H](NC(=O)Cn1ccc(NCc2ccccc2)cc1=O)B(O)O`, the growth is 0.885% (active). The same measure, in the same setting: the result for `CCNc1nc(N2CC(=O)Nc3cc(OC)ccc32)c2ccccc2n1` reads -20.8% (active); that for `COc1ccc(/C=C/c2nc(N3CCOCC3)c3nc(Cl)c(Cl)cc3n2)cc1OC`, 103% (inactive). Still for that read-out and setting: the result for `O=S=Nc1ccc([N+](=O)[O-])cc1` reads 93.5% (inactive).
